# “And” between values parts separate entries of the source, which are not always exact repeats. Equal entries are not always repeated. Results filed as inconclusive are left out. A call without a number means that no potency is given here. Where a structure was tested more than once in an assay, its records may differ in their call. The source made the active and inactive calls. Unless noted, calls come from the whole dose curve; as a rule, active = well fitted curve in the direction sought with a large enough effect in the repeat runs; inconclusive = weak or mixed curves; inactive = no such curve, though single readings can be large; an effect the other way counts as inactive or inconclusive.
# Key:
# [1] = qHTS assay to identify small molecule antagonists of the progesterone receptor (PR) signaling pathway - cell viability counter screen (AID 1346798); note: series mostly up to about 92 µM; nearly all actives have a fitted effect of over 50% in size
# Summary of the method: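 Following a 4 hr attachment, PR-UAS-bla HEK293T cells in charcoal-stripped FBS medium were exposed to compounds with R5020 for 16 hr; CellTiter-Glo was added and luminescence read after 30 min at room temperature.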
# [2] = qHTS assay to identify small molecule agonists of the progesterone receptor (PR) signaling pathway - cell viability counter screen (AID 1346799; calls by dose curve; note: nearly all actives have a fitted effect of over 45% in size)
# Summary of the method: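 Here, 3,000 PR-UAS-bla HEK293T cells per well were treated with compounds for 16 hr after a 6 hr preincubation at 37C and 5% CO2; cell viability is the CellTiter-Glo luminescence signal.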
# [3] = qHTS assay to identify small molecule antagonists of the TGF-beta/Smad signaling pathway - cell viability counter screen (AID 1346824); note: nearly all actives have a fitted effect of over 50% in size
# Summary of the method: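 SBE-bla HEK 293T cells were plated overnight at 37 C, then given compounds in DMSO plus TGF-beta1 (added as 0.25 ng/mL solution) for 5 hr. After the bla read, CellTiter-Glo was added to the same wells and luminescence read after 30 min at room temperature.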
# [4] = qHTS assay to identify small molecule agonists of the TGF-beta/Smad signaling pathway - cell viability counter screen (AID 1346829); note: top concentration of the series differs between compounds; nearly all actives have a fitted effect of over 45% in size
# Summary of the method: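 CellTiter-Glo luminescence readout; SBE-bla HEK 293T cells, overnight plating, compound 5 hr at 37 C/5% CO2, then bla substrate 2 hr RT, then CellTiter-Glo 30 min RT.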
# [5] = qHTS assay to identify small molecule agonists of the TGF-beta/Smad signaling pathway (AID 1346859; active = well fitted activation curve with a large enough effect in the signal ratio in the repeat runs, not every such curve was filed as active; the % refers to the signal ratio; note: series mostly up to about 77 µM)
# Summary of the method: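 Each well held 4,000 SBE-bla HEK 293T cells incubated overnight before compound addition; 5 hr later the cleavable FRET substrate went on for 2 hr at room temperature, and fluorescence was read at two emissions.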
# [6] = molecular target: Thyrotropin-releasing hormone receptor (Homo sapiens) (UniProt P34981); test: qHTS assay to identify small molecule antagonists of the thyrotropin-releasing hormone receptor (TRHR) signaling pathway (AID 1346877; active = well fitted inhibition curve with a large enough effect in the repeat runs, not every such curve was filed as active; note: series mostly up to about 51 µM)
# Summary of the method: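 Calcium signal in dye-loaded TRHR/HEK293 cells; compounds added 5 min before TRH (1 nM final); fluorescence monitored 3 min at 1 s steps.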
# [7] = molecular target: Thyrotropin-releasing hormone receptor (Homo sapiens) (UniProt P34981); test: qHTS assay to identify small molecule agonists of the thyrotropin-releasing hormone receptor (TRHR) signaling pathway (AID 1346891; calls by dose curve; note: series mostly up to about 58 µM)
# Summary of the method: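 Screening of agonists relied on calcium signalling in HEK293 cells expressing human TRHR: dye loading 2 h at 37 °C preceded compound addition and a 3-min fluorescence time course.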
# [8] = Human pregnane X receptor (PXR) small molecule agonists, qHTS cell viability counter screen (AID 1346977); note: nearly all actives have a fitted effect of over 50% in size; note: potency is the fitted concentration of half-maximal effect
# Summary of the method: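 Tox21 qHTS format; PXR-Luc HepG2, 2,000/well, charcoal-stripped FBS 5%. Cpd exposure 24hr. Read: CellTiter-Fluor fluorescence, multiplexed with luciferase.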
# [9] = Caspase-3/7 induction in HepG2 cells by small molecules, qHTS assay (AID 1346978); note: nearly all actives have a fitted effect of over 15% in size
# Summary of the method: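 Wild-type HepG2 cells (2,000/well) were settled 5 h at 37 C, 5% CO2, then exposed to compounds in DMSO for 17 h. Caspase-3/7 activity was read by luminescence 30 min after adding Caspase-Glo 3/7 reagent at room temperature.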
# [10] = Caspase-3/7 induction in CHO-K1 cells by small molecules, qHTS cell viability counter screen (AID 1346979); note: nearly all actives have a fitted effect of over 35% in size; note: potency is the fitted concentration of half-maximal effect
# Summary of the method: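 CellTiter-Fluor viability check, qHTS format: wild-type CHO-K1, 16hr compound treatment, 1hr reagent incubation, fluorescence read.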
# [11] = Caspase-3/7 induction in CHO-K1 cells by small molecules, qHTS assay (AID 1346980); note: nearly all actives have a fitted effect of over 15% in size
# Summary of the method: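 Wild-type cells were seeded at 1,500 per well and settled 5 hr at 37 C, 5% CO2, then exposed to DMSO-dissolved compounds for 17 hr. Caspase-Glo 3/7 reagent was added, and luminescence was read after 30min at room temperature.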
# [12] = Caspase-3/7 induction in HepG2 cells by small molecules, qHTS cell viability counter screen (AID 1346981); note: nearly all actives have a fitted effect of over 30% in size; note: potency is the fitted concentration of half-maximal effect
# Summary of the method: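 After a 5-hr attachment period at 37 C and 5% CO2, wild-type HepG2 cells received compounds in DMSO. Sixteen hours later CellTiter-Fluor was dispensed and the fluorescent signal quantified after a further hour.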
# [13] = molecular target: Nuclear receptor subfamily 1 group I member 2 (Homo sapiens) (UniProt O75469); test: Human pregnane X receptor (PXR) small molecule agonists, qHTS assay (AID 1346982); note: nearly all actives have a fitted effect of over 35% in size; note: potency is the fitted concentration of half-maximal effect
# Summary of the method: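 Tox21 qHTS; PXR-Luc HepG2; compounds pinned from DMSO; 24 hr, 37 C; ONE-Glo luciferase detection, 30 min room temperature.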
# [14] = molecular target: Cytochrome P450 2D6 (Homo sapiens) (UniProt P10635); test: Cytochrome P450 Family 2 Subfamily D Member 6 (CYP2D6) small molecule antagonists: luciferase reporter qHTS assay (AID 1671196); note: series mostly up to about 120 µM; nearly all actives have a fitted effect of over 50% in size
# Summary of the method: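 Room-temperature luminescent CYP2D6 activity assay: compound preincubated 10 min with enzyme–substrate mix, NADPH-initiated reaction 1 h, detection reagent 20 min before reading.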
# [15] = molecular target: Cytochrome P450 2C19 (Homo sapiens) (UniProt P33261); test: Cytochrome P450 Family 2 Subfamily C Member 19 (CYP2C19) small molecule antagonists: luciferase reporter qHTS assay (AID 1671197); note: nearly all actives have a fitted effect of over 65% in size; note: potency is the fitted concentration of half-maximal effect; for activity change, negative = inhibition: series mostly up to about 120 µM
# Summary of the method: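 Enzyme-substrate mix with proluciferin substrate (P450-Glo CYP2C19 system) preincubated with compounds 10 min at room temperature; NADPH regeneration solution added, 37C for 1 h; detection reagent stops reaction, luminescence read after 20 min. Ketoconazole positive control.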
# [16] = molecular target: Progesterone receptor (Homo sapiens) (UniProt P06401); test: qHTS assay to identify small molecule agonists of the progesterone receptor (PR) signaling pathway (AID 1346784; calls by dose curve; note: nearly all actives have a fitted effect of over 30% in size)
# Summary of the method: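 Compounds were tested for PR agonism in HEK 293T cells bearing a beta-lactamase gene under UAS control. Treatment lasted 16 hr at 37C; signal came from fluorescence of a FRET substrate.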
# [17] = molecular target: Progesterone receptor (Homo sapiens) (UniProt P06401); test: qHTS assay to identify small molecule antagonists of the progesterone receptor (PR) signaling pathway (AID 1346795; active = well fitted inhibition curve with a large enough effect in the signal ratio in the repeat runs, not every such curve was filed as active; the % refers to the signal ratio)
# Summary of the method: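 In HEK293T cells bearing the PR-UAS-bla reporter, compound effects on promegestone-driven (1 nM) beta-lactamase expression are assessed after 16 hr using a fluorescent FRET substrate incubated 2 hr at room temperature.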
# [18] = molecular target: Nuclear receptor subfamily 1 group I member 2 (Rattus norvegicus) (UniProt Q9R1A7); test: Rat pregnane X receptor (rPXR) activation by small molecules, qHTS assay (AID 1346983); details: rPXR luciferase reporter cells, One-Glo luminescence, 24 h; stronger effect = higher value; note: nearly all actives have a fitted effect of over 20% in size
# Summary of the method: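 Cell-based rPXR luciferase reporter assay, 2,000 cells per well, rested 5hr at 37 C before compound addition in DMSO, then 24 hr at 37 C. One-Glo reagent was added and luminescence read after 30 min at room temperature.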
# [19] = molecular target: Nuclear receptor subfamily 1 group I member 2 (Homo sapiens) (UniProt O75469); test: CYP3A4 induction through human pregnane X receptor (PXR) by small molecules, qHTS assay (AID 1346984); note: nearly all actives have a fitted effect of over 40% in size
# Summary of the method: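 Cells (DPX-2; HepG2 with PXR element plus CYP3A4-promoter luciferase) settled 5hr, then were treated 24hr at 37C. A 3hr, 3uM-final Luciferin-IPA step preceded luminescence measurement with One-Glo.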
# [20] = molecular target: Nuclear receptor subfamily 1 group I member 2 (Homo sapiens) (UniProt O75469); test: Human pregnane X receptor (PXR) activation by small molecules, qHTS assay (AID 1346985); note: nearly all actives have a fitted effect of over 40% in size
# Summary of the method: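 DPX-2 cells (HepG2 co-transfected with a PXR response element and a CYP3A4-promoter luciferase construct) were seeded at 2,000 per well, rested 5 hr at 37C, then exposed to DMSO-dissolved compounds for 24 hr. Activation was read as luciferase luminescence.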
# Progesterone receptor (Homo sapiens), sequence (P06401 whole entry, looked up): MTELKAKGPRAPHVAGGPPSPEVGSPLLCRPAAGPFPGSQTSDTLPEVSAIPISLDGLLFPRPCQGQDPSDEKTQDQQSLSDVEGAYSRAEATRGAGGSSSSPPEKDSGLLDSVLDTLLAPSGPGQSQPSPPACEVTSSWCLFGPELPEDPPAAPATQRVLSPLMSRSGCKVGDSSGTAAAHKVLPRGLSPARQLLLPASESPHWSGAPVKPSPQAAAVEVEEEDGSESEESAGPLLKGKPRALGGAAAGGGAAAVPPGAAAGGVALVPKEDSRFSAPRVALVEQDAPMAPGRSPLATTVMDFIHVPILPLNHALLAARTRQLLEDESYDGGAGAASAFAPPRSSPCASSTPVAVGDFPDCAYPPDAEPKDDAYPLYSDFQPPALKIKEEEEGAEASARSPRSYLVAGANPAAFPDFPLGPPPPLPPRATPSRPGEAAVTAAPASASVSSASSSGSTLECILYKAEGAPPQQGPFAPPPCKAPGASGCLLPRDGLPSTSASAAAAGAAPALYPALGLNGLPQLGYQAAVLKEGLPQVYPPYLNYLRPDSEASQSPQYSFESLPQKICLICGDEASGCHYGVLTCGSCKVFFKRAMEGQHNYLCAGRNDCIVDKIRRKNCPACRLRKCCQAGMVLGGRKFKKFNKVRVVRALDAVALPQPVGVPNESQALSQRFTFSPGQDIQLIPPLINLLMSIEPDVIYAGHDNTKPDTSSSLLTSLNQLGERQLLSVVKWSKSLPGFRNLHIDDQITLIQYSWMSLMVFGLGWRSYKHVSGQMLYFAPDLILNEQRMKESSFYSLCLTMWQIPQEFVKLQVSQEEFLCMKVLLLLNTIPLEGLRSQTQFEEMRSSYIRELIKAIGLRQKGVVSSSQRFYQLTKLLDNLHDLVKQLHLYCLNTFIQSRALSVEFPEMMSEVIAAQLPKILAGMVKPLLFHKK
# Nuclear receptor subfamily 1 group I member 2 (Homo sapiens), sequence (O75469 whole entry, looked up): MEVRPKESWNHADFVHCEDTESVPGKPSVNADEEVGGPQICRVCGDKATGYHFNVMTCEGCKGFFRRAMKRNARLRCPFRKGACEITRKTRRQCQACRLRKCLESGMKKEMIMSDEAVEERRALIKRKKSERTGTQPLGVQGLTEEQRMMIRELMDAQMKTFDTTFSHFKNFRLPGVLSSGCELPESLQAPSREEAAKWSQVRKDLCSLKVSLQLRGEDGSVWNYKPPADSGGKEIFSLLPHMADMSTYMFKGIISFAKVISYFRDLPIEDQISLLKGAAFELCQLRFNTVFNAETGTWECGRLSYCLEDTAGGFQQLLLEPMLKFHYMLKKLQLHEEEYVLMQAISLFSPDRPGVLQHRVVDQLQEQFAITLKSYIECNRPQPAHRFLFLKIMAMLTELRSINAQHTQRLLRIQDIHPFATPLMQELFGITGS
# Cytochrome P450 2D6 (Homo sapiens), sequence (P10635 whole entry, looked up): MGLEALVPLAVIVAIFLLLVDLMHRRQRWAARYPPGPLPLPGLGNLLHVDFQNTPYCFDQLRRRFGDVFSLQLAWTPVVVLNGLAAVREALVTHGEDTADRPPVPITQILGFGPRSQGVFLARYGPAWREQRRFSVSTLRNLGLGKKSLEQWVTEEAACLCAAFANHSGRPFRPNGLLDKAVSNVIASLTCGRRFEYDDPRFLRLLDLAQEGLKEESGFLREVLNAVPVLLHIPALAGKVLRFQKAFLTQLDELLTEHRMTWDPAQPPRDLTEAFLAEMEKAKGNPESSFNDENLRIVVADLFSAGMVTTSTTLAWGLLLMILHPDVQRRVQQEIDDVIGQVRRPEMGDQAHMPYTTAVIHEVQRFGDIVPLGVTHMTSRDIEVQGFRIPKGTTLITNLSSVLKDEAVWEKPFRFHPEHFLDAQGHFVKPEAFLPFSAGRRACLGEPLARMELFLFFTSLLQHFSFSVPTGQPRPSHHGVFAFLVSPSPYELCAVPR
# Nuclear receptor subfamily 1 group I member 2 (Rattus norvegicus), sequence (Q9R1A7 whole entry, looked up): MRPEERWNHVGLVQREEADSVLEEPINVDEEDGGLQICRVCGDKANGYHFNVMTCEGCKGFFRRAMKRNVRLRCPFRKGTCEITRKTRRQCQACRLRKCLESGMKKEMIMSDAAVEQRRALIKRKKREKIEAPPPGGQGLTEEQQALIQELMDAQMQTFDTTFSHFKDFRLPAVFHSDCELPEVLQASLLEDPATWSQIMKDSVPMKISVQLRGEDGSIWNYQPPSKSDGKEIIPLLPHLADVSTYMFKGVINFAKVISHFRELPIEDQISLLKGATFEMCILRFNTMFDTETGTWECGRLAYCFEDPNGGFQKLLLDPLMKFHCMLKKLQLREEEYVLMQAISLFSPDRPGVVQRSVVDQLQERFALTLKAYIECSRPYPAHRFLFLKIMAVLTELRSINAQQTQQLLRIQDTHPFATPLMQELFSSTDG
# Thyrotropin-releasing hormone receptor (Homo sapiens), sequence (P34981 whole entry, looked up): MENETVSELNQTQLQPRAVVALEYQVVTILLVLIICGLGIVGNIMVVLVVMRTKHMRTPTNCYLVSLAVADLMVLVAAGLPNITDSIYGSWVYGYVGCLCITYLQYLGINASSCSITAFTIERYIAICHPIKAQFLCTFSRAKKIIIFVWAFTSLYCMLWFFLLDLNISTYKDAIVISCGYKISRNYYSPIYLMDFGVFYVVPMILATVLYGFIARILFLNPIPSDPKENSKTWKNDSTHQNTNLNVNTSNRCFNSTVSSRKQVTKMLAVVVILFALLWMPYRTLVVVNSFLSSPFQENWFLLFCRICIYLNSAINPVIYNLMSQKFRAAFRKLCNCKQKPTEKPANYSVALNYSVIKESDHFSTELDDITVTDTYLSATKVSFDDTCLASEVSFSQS
# Cytochrome P450 2C19 (Homo sapiens), sequence (P33261 whole entry, looked up): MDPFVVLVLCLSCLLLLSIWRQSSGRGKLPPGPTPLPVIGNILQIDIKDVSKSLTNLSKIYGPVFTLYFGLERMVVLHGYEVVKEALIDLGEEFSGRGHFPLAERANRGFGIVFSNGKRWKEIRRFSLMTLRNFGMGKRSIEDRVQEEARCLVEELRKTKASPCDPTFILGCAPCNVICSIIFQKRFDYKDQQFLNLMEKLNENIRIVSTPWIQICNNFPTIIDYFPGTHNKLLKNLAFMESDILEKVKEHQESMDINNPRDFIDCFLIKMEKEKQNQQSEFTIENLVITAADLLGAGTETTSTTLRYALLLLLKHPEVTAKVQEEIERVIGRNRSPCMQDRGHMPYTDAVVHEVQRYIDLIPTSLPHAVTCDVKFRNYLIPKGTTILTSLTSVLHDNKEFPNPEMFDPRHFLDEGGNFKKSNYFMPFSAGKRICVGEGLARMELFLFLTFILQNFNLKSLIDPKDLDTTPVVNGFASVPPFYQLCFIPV
smiles,measurement,setting,value
O=C(O)c1[nH]n(-c2ccc(S(=O)(=O)O)cc2)c(=O)c1N=Nc1ccc(S(=O)(=O)O)cc1,Potency,[1],inactive
same,Potency,[2],inactive
same,outcome,[3],inactive
same,Potency,[4],inactive
same,outcome,[5],inactive
same,outcome,[6],inactive
same,outcome,[7],inactive
same,Potency,[8],39.8 µM (active) and 45.4 µM (active)
same,Potency,[9],inactive
same,Potency,[10],29.8 µM (active) and 48.7 µM (active) and 45.4 µM (active)
same,outcome,[11],inactive
same,Potency,[12],29.8 µM (active) and 27.4 µM (active) and 50.9 µM (active)
same,Potency,[13],inactive
same,Potency,[14],inactive
same,Potency,[15],inactive and 79.9 µM (active) and 29.6 µM (active)
O=NO,Potency,[1],inactive
same,Potency,[2],inactive
same,outcome,[3],inactive
same,Potency,[4],inactive
same,outcome,[5],inactive
same,Potency,[8],inactive
same,Potency,[9],inactive
same,Potency,[10],inactive
same,outcome,[11],inactive
same,Potency,[12],inactive
Cc1cn([C@H]2C[C@H](N=[N+]=[N-])[C@@H](CO)O2)c(=O)[nH]c1=O,Potency,[16],inactive
same,outcome,[17],inactive
same,Potency,[1],inactive
same,Potency,[2],inactive
same,outcome,[3],inactive
same,Potency,[4],inactive
same,outcome,[5],inactive
same,Potency,[8],70.8 µM (active) and inactive
same,Potency,[9],inactive
same,Potency,[10],15.8 µM (active) and inactive
same,outcome,[11],inactive
same,Potency,[12],inactive
same,Potency,[13],inactive
same,max activation,[18],-3.59% (inactive)
same,outcome,[19],inactive
same,Potency,[20],inactive
same,Potency,[14],inactive
same,Potency,[15],41.1 µM (active) and 39.9 µM (active) and inactive
Cc1ccc(C)c(OCCCC(C)(C)C(=O)O)c1,Potency,[16],inactive
same,outcome,[17],inactive
same,Potency,[1],inactive
same,Potency,[2],inactive
same,outcome,[3],inactive
same,Potency,[4],inactive
same,outcome,[5],inactive
same,Potency,[8],inactive
same,Potency,[9],inactive
same,Potency,[10],inactive
same,outcome,[11],inactive
same,Potency,[12],inactive
same,Potency,[13],inactive
same,Potency,[14],inactive
same,Potency,[15],50.6 µM (active) and 56.4 µM (active) and inactive
Nc1ccc(S(=O)(=O)Nc2nccs2)cc1,Potency,[16],inactive
same,outcome,[17],inactive
same,Potency,[1],inactive
same,Potency,[2],inactive
same,outcome,[3],inactive
same,Potency,[4],inactive
same,outcome,[5],inactive
same,Potency,[8],inactive
same,Potency,[9],inactive
same,Potency,[10],inactive
same,outcome,[11],inactive
same,Potency,[12],inactive
same,Potency,[13],inactive
same,Potency,[14],inactive
same,Potency,[15],inactive
O=C(O)C(=O)O,Potency,[16],inactive
same,outcome,[17],inactive
same,Potency,[1],inactive
same,Potency,[2],inactive
same,outcome,[3],inactive
same,Potency,[4],inactive
same,outcome,[5],inactive
same,Potency,[8],inactive
same,Potency,[9],inactive
same,Potency,[10],inactive
same,outcome,[11],inactive
same,Potency,[12],inactive
same,Potency,[13],inactive
same,Potency,[14],inactive
same,Potency,[15],81 µM (active)
same,"activity change, negative = inhibition",[15],-11.9% [at 10.5 µM] (inactive)
CCCC(O)C(CC)CO (stereo not given),Potency,[16],inactive
same,outcome,[17],inactive
same,Potency,[1],inactive
same,Potency,[2],inactive
same,outcome,[3],inactive
same,Potency,[4],inactive
same,outcome,[5],inactive
same,Potency,[8],inactive
same,Potency,[9],inactive
same,Potency,[10],inactive
same,outcome,[11],inactive
same,Potency,[12],inactive
same,Potency,[13],inactive
same,max activation,[18],-6.82% (inactive)
same,outcome,[19],inactive
same,Potency,[20],inactive
same,Potency,[14],inactive
same,Potency,[15],inactive
Cc1ccccc1C(OCCN(C)C)c1ccccc1 (stereo not given),Potency,[16],inactive
same,outcome,[17],inactive
same,Potency,[2],inactive
same,outcome,[3],inactive
same,Potency,[4],inactive
same,outcome,[5],inactive
same,outcome,[6],inactive
same,outcome,[7],inactive
same,Potency,[8],inactive
same,Potency,[9],inactive
same,Potency,[10],inactive
same,outcome,[11],inactive
same,Potency,[12],inactive
same,Potency,[13],inactive and 9.69 µM (active)
same,max activation,[18],-0.826% (inactive)
same,outcome,[19],inactive
same,Potency,[20],inactive
same,Potency,[15],inactive

# — PubChem BioAssay (Tox21)
